# Experimental data published in PubChem BioAssay AID488977 (Johns Hopkins Ion Channel Center, 2010).
# About 1,500 (0.48%) of roughly 310,000 compounds were called active.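 How the source made its calls: active means initial fluorescence not abnormally high and integrated response B-score, plate-corrected, over 3 SD above library mean; inactive means the rest.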 Only a selection was taken, and actives are over-represented in it overall.
# Target: High affinity choline transporter 1 (Homo sapiens) (UniProt Q9GZV3)
# Assay: CHT positive allosteric modulators, primary screen, cell-based, membrane potential dye, choline EC20 (AID 488977)
# Conditions: CHT-expressing cells, at 10 µM, LV-AA mutant CHT in HEK293 cells; stronger effect = higher value
# Sequence of High affinity choline transporter 1 (Homo sapiens) (Q9GZV3 whole entry, looked up): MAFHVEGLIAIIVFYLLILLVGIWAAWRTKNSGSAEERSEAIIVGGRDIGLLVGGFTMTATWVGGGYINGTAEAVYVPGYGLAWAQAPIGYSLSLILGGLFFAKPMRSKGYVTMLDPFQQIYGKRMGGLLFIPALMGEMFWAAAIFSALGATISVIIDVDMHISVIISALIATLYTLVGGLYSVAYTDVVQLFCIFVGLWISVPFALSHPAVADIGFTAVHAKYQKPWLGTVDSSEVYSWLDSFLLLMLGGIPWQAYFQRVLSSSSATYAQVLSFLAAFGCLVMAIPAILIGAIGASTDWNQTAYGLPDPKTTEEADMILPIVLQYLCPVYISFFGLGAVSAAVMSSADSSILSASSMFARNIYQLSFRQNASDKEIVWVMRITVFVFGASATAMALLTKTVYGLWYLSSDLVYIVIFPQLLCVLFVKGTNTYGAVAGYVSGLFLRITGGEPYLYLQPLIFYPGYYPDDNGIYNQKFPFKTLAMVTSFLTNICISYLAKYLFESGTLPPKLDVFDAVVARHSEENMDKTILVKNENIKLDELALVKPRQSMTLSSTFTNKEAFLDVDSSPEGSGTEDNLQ
row,SMILES,B-score
1,CCC(=O)c1ccc(N2CCN(C(=O)c3cc([N+](=O)[O-])ccc3F)CC2)c(F)c1,inactive
2,CCOc1cc(C(=O)Nc2ccc(S(=O)(=O)Nc3cnc4ccccc4n3)cc2)cc(OCC)c1OCC,inactive
3,CCCC(=O)Nc1ccc(Cl)c(NC(=O)c2ccc(Br)o2)c1,inactive
4,COc1ccc(Cl)cc1NC(=O)CN(C)C(=O)c1cc2ccccc2cc1OC,inactive
5,O=C1c2ccccc2C(=O)c2c1cccc2N1CCN(Cc2ccccc2)CC1,inactive
6,Cc1c(NC(=O)C(C)OC(=O)c2c3c(nc4ccccc24)CCC(C)C3)c(=O)n(-c2ccccc2)n1C (centres undefined),inactive
7,Cc1nnc(C)c2c(C)n(N)c(C)c12,9.77 (active)
8,Cc1cccn2c(=O)c3cc(C(=O)N4COCC4(C)C)n(C)c3nc12,inactive
9,Cn1c(=NC(=O)c2cnccn2)sc2ccccc21,7.8 (active)
10,Cc1sc2ncnc(N3CCC(C(=O)NNC(=O)c4ccc(F)cc4)CC3)c2c1C,inactive
11,CC(C)CC(COCc1ccc(Cl)cc1)N1CCN(C(=O)c2ccc(C(F)(F)F)cc2)CCC1=O (centres undefined),6.29 (active)
12,COc1ccc2sc(N(CCCN(C)C)C(=O)c3ccc(S(=O)(=O)N(C)C4CCCCC4)cc3)nc2c1,inactive
13,COc1ccc2oc(C(=O)OCC(=O)N(CC(C)C)c3c(N)n(Cc4ccccc4)c(=O)[nH]c3=O)c(C)c2c1,inactive
14,O=C(Nc1ccccc1N1CCCCC1)c1cccc(F)c1,inactive
15,CCCCCN(C(=O)CCC(=O)OCCOc1ccc(OC)cc1)c1c(N)n(CCCC)c(=O)[nH]c1=O,inactive
16,Cn1c(=O)n(C)c2cc(C(=O)Nc3ccc(Br)cc3)ccc21,inactive
17,COc1ccc(C(=O)NCC2CCCN2S(=O)(=O)c2cccs2)cc1OC (centres undefined),inactive
18,Cc1cc(C)c(S(=O)(=O)n2cc(C(C)C(N)C(=O)O)c3ccccc32)c(C)c1 (centres undefined),inactive
19,COc1cc(OC)c(NC(=O)c2ccc(Br)o2)cc1Cl,inactive
20,Cc1cc(Nc2ccc(Br)cc2)nc2ccccc12,inactive
21,Cc1ccc(C(=O)c2ccc(N3CCN(C)CC3)c([N+](=O)[O-])c2)cc1,6.4 (active)
22,COc1ccc(C2CC(c3ccc([N+](=O)[O-])cc3)=NN2C(C)=O)cc1 (centres undefined),inactive
23,Cc1cccc(-c2nc(Nc3ccc(O)cc3)c3ccccc3n2)c1,inactive
24,CCN1/C(=C/C(=S)Nc2ccccc2)Sc2ccccc21,inactive
25,Cc1noc(C)c1CSCC(=O)Nc1ccc(Br)cc1Cl,inactive
26,CCCCCCCCCCOC(=O)Cn1c(COc2cccc(OC)c2)[n+](C)c2ccccc21,10.7 (active)
27,Cc1cc(NC(=O)Nc2ccccc2)n(-c2ccccc2)n1,inactive
28,COc1cc2c(cc1OC)C(C(C)C)=NC(C)(C)C2,inactive
29,O=C(Nc1ncccc1O)c1ccc(S(=O)(=O)N2CCCCCC2)cc1,inactive
